# According to the supplement of paper PMC10849652:
# Targets with a hit are over-represented here; the source holds about 7,900 in all. About 0.6% of all pairs of compound and target were hits. Unmarked numbers belong to inactive results.
# Tests used:
# Test in all cases: log2 fold change, soluble protein after heating vs DMSO (PISA); higher = thermal stabilisation; K562 cells, 10 uM, 30 min; active = over 0.2 and 3.5 SD of the protein, either way, in both replicates (recomputed)
# erlotinib = compound: C#Cc1cccc(Nc2ncnc3cc(OCCOC)c(OCCOC)cc23)c1 [erlotinib]
# How it was run: (§1)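 Thermal stability values are relative to control samples and come from duplicates. They are expressed as log2 fold changes. For measurement, K562 cells (2×10^6 cells/mL) received 10 μM compound for 30 min, and aliquots were heated for 3 min over 48°C-58°C, pooled, and extracted at 4°C in PBS with 0.5% NP-40. Soluble protein, the supernatant after 21,000xg for 90 min, was quantified by TMTpro 16plex LC-MS/MS with equalised channel sums.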
# [1] = compound: C/C(=N\NC(=O)C1=CC(=CC=C1)S(=O)(=O)N2CCOCC2)/C3=C(C=CC(=C3)Cl)O
# How it was run: as §1
# [2] = compound: C1=CC(=C(C=C1Cl)C2=NC3=NC=CN=C3C(=N2)NC4=CC=NC=C4)F
# How it was run: as §1
# [3] = compound: C1=CC(=CC=C1C2=NC3=C(N2)C=C(C=C3)C(=O)N)OC4=CC=C(C=C4)Cl
# How it was run: as §1
# [4] = compound: C1=CC2=C(C=CC(=C2)/C=C\3/C(=O)NC(=NCC4=CC=CS4)S3)N=C1
# How it was run: as §1
# [5] = compound: C1=CC2=NC=CN=C2C=C1/C=C/3\C(=O)NC(=O)S3
# How it was run: as §1
# [6] = compound: C1=CC=C(C=C1)C2=NC(=C(N2)C3=CC=NC=C3)C4=CC(=C(C=C4)Cl)O
# How it was run: as §1
# [7] = compound: C1=CC=C2C(=C1)C3=NNC4=CC=CC(=C43)C2=O
# How it was run: as §1
# [8] = compound: C1CCN(C1)C(=O)NC2=CC=CC(=C2)NC3=NC=C(C(=N3)NCCC4=CN=CN4)Br
# How it was run: as §1
# [9] = compound: C1CN(CCC1(CC2=CC=C(C=C2)Cl)N)C3=NC=NC4=C3C=CN4
# How it was run: as §1
# Sequence of UniProt P55209 (P55209 whole entry, looked up): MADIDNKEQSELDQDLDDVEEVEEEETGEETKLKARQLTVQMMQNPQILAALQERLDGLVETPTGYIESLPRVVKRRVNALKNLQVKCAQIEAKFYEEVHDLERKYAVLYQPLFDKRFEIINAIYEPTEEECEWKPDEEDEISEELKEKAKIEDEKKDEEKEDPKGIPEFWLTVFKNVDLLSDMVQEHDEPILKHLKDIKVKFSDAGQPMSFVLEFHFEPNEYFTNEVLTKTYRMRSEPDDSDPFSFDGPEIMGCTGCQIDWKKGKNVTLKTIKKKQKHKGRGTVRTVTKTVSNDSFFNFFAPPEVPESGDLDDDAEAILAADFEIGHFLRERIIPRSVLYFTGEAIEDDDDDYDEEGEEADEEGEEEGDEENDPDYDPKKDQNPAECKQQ
# Sequence of UniProt Q15014 (Q15014 whole entry, looked up): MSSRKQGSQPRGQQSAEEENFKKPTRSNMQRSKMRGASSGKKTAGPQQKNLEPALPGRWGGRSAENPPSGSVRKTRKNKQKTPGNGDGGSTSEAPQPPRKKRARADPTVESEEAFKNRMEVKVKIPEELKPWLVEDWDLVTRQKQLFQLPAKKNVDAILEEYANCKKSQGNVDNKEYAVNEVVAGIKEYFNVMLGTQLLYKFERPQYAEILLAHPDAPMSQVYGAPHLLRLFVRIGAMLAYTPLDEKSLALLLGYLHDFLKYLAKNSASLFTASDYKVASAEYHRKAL
# Sequence of UniProt Q96BN8 (Q96BN8 whole entry, looked up): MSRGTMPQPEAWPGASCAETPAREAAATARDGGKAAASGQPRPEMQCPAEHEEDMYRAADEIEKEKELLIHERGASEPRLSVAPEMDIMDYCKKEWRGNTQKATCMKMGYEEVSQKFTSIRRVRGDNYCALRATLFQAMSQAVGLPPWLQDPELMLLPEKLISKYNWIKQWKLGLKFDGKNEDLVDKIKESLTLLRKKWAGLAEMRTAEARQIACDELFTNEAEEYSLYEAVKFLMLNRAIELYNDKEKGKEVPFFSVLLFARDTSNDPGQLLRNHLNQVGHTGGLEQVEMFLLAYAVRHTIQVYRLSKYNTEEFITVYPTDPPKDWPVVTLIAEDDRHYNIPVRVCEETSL
# Sequence of UniProt Q9HAN9 (Q9HAN9 whole entry, looked up): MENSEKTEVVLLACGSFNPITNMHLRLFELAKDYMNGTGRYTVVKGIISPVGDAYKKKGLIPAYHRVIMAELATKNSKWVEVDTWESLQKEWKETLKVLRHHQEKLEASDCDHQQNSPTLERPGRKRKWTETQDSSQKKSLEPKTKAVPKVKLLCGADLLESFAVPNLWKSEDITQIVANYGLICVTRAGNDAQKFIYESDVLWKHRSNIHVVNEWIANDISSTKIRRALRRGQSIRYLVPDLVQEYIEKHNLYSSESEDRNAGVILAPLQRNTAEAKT
# Sequence of UniProt Q68DK7 (Q68DK7 whole entry, looked up): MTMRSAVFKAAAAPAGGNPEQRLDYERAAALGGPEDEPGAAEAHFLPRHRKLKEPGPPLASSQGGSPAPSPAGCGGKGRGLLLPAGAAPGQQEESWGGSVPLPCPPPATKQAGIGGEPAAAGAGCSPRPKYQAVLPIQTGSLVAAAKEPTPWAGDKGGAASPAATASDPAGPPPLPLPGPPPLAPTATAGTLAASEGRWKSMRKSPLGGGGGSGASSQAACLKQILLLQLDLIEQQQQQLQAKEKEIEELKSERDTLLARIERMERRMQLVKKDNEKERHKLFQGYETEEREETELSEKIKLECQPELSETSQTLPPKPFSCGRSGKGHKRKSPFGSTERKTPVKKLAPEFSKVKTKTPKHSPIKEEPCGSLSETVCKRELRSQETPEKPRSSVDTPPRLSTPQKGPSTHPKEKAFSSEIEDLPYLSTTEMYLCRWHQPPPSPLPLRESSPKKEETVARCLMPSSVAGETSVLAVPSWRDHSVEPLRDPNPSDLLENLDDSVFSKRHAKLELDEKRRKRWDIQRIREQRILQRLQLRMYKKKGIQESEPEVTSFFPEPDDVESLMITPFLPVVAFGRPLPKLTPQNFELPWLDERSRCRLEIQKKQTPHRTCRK
# Sequence of UniProt P11586 (P11586 whole entry, looked up): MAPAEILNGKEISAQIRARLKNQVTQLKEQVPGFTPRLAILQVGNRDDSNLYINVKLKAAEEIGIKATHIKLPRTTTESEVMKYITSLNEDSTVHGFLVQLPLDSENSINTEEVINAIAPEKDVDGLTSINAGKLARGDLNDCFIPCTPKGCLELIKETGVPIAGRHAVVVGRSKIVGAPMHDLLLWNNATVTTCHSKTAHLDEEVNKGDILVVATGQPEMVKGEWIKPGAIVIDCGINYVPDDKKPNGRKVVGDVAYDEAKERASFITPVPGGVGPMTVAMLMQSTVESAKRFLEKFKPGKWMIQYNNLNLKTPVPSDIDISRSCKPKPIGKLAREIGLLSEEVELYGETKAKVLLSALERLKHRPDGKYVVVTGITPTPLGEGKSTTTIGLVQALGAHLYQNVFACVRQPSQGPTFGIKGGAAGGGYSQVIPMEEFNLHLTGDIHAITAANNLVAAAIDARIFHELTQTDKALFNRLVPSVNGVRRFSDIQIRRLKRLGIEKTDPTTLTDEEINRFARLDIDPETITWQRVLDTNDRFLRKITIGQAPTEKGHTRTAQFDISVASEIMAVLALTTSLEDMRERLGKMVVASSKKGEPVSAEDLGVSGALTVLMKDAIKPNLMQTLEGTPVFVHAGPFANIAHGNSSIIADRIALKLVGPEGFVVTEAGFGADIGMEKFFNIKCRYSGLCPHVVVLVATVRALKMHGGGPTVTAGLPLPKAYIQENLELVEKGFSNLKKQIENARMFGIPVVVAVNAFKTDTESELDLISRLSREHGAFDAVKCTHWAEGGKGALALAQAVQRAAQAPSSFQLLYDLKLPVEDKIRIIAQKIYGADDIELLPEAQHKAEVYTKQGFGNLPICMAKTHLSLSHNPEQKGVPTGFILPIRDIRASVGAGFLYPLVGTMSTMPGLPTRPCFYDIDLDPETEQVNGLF
# Sequence of UniProt Q86WC4 (Q86WC4 whole entry, looked up): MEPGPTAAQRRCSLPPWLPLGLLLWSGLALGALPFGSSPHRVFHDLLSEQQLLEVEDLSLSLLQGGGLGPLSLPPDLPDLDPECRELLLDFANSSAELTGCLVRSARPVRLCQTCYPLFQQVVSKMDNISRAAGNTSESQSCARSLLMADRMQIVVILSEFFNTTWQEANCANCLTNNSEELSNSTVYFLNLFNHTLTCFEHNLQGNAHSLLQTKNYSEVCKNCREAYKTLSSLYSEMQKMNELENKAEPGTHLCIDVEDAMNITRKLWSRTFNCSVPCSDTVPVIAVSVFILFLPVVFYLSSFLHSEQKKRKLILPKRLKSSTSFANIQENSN
# Sequence of UniProt Q96PU5 (Q96PU5 whole entry, looked up): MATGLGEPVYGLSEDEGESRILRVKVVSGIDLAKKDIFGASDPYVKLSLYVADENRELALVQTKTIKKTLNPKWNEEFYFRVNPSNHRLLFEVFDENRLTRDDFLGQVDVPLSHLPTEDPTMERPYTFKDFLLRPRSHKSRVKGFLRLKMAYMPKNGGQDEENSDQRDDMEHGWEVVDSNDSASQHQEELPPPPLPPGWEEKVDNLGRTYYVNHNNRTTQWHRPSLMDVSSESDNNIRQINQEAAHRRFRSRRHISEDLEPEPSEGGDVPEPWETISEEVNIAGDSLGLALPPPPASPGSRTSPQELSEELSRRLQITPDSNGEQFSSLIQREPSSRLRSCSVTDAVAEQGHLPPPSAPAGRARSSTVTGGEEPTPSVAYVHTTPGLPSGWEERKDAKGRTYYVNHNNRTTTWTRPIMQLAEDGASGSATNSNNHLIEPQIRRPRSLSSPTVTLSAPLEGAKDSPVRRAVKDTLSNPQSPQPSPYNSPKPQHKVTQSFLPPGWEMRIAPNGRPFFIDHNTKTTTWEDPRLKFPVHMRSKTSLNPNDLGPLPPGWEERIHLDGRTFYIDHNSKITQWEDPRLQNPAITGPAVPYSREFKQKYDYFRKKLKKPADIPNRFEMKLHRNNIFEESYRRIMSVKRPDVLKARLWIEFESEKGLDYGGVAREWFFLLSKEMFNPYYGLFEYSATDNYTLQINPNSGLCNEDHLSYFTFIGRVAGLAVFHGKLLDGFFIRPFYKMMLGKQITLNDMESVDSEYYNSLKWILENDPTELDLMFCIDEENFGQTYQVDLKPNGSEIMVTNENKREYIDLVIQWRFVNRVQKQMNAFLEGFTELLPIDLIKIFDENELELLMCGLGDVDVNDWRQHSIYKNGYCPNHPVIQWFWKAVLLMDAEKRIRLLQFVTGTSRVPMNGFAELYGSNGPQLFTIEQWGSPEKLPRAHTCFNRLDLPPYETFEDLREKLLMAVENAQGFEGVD
# Sequence of UniProt O60551 (O60551 whole entry, looked up): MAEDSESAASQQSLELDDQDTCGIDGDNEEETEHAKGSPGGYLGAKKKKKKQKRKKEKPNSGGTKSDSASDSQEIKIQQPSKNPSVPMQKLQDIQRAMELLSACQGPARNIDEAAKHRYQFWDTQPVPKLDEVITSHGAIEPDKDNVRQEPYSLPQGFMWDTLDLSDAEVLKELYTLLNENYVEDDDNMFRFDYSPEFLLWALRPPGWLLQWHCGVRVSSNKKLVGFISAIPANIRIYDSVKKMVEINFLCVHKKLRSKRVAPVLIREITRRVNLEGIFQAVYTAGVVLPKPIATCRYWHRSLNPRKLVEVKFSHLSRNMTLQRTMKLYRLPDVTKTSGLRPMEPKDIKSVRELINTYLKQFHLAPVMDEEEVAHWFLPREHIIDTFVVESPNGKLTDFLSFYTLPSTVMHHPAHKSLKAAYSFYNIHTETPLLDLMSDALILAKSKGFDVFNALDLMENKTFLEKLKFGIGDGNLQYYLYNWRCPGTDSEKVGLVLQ
# Sequence of UniProt Q9H019 (Q9H019 whole entry, looked up): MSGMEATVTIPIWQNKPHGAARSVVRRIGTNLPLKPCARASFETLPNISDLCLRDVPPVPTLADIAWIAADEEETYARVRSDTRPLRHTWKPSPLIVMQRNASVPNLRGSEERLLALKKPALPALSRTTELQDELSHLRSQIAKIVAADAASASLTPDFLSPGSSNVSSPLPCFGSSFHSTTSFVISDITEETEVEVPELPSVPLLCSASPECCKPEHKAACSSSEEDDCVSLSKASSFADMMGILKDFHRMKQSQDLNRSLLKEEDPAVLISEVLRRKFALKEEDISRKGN
Target,log2 fold change (erlotinib),log2 fold change [1],log2 fold change [2],log2 fold change [3],log2 fold change [4],log2 fold change [5],log2 fold change [6],log2 fold change [7],log2 fold change [8],log2 fold change [9]
NOP2 isoform 4 (UniProt P46087),-0.17,-0.261,-0.349,-0.064,-0.045,0.272,-0.255,0.078,0.023,0.006
MTHFS (UniProt P49914),0.01,0.062,0.055,-0.003,0.034,-0.024,0.026,0.083,-0.014,-0.12
MRPS18B (UniProt Q9Y676),0.026,0.101,-0.051,0.124,0.03,0.034,0.027,0.119,0.079,-0.119
NACC1 (UniProt Q96RE7),0.134,0.242,0.065,-0.034,-0.017,0.05,-0.02,-0.08,-0.059,-0.01
MTHFD1 (UniProt P11586),0.06,0.058,0.074,-0.019,0.019,-0.021,0.05,0.01,0.013,0.032
NECTIN2 isoform 2 (UniProt Q92692),-0.151,0.006,-0.386,0.117,0.168,-0.345,-0.029,-0.034,,
MSL1 (UniProt Q68DK7),0.185,-0.603 (active),0.106,-0.193,0.069,-0.033,0.066,-0.026,,
NEMP1 (UniProt O14524),-0.003,-0.011,-0.027,0.023,0.049,0.016,-0.056,-0.162,0.068,0.048
NUP210 (UniProt Q8TEM1),0.021,0.004,0.06,-0.004,0.011,0.015,-0.018,-0.186,-0.009,0.012
MORF4L2 (UniProt Q15014),-0.114,-0.056,-0.181,0.02,-0.03,0.002,-0.108,-0.039,-0.108,-0.051
MRPS33 (UniProt Q9Y291),0.023,-0.018,-0.129,0.021,0.019,0.032,-0.043,0.018,0.026,-0.133
NEDD4L (UniProt Q96PU5),0.014,0.078,-0.078,0.005,0.016,0.035,0.146,0.019,-0.026,-0.076
NME1 isoform 2 (UniProt P15531),0.034,-0.015,0.038,0.092,0.063,-0.05,-0.048,-0.001,0.032,0.074
MRPL46 (UniProt Q9H2W6),-0.025,-0.008,0,0.011,-0.054,-0.001,0.046,0.164,-0.031,-0.075
MRPS15 (UniProt P82914),-0.061,-0.201,-0.119,0.089,0.069,0.064,0.021,0.106,-0.045,-0.108
MON2 isoform 5 (UniProt Q7Z3U7),0.034,0.034,0.072,-0.019,0.016,0.015,0.015,0.007,-0.019,0.004
OXR1 (UniProt Q8N573),0.029,0.067,0.011,0.002,0.023,0.007,-0.043,-0.062,-0.03,0.056
NR2C2 isoform 2 (UniProt P49116),-0.001,-0.067,-0.011,0.006,0.019,-0.039,-0.003,-0.091,0.074,0.007
NMT2 (UniProt O60551),0.028,0.031,0.007,0.004,0.062,0.032,-0.043,0.021,0.041,-0.369 (active)
NUP205 (UniProt Q92621),0.047,0.131,-0.1,-0.031,0.068,0,0.016,-0.146,-0.063,-0.017
NARS2 (UniProt Q96I59),0.037,0.065,0.07,0.008,-0.018,-0.004,0.053,0.017,-0.002,-0.083
NMNAT1 (UniProt Q9HAN9),0.033,-0.145,-0.302,-0.111,-0.032,0.03,-0.102,-0.008,0.157,-0.046
MTFR1L (UniProt Q9H019),-0.002,-0.013,-0.202,0.064,-0.001,-0.03,0.077,0.13,0.036,-0.027
MPP1 (UniProt Q00013),0.083,0.098,0.027,0.016,0.004,-0.001,0.012,0.033,-0.048,-0.019
OTUD4 (UniProt Q01804),-0.032,-0.035,-0.137,0.042,-0.033,-0.025,0,0.038,-0.011,0.04
NOLC1 isoform 2 (UniProt Q14978),0.022,0.036,-0.051,-0.005,-0.11,0.024,-0.034,-0.171,-0.177,0
OSTM1 (UniProt Q86WC4),0.034,0.111,0.077,0.107,-0.106,0.001,0.044,-0.047,-0.035,-0.002
OTULIN (UniProt Q96BN8),-0.023,0.054,0.091,-0.143,0.066,0.06,-0.027,0.039,-0.042,-0.086
NKAP (UniProt Q8N5F7),0.029,0.023,-0.041,0.041,-0.189,-0.047,-0.085,-0.051,-0.064,-0.007
NAP1L1 (UniProt P55209),-0.021,0.006,0.036,0.035,-0.048,0.066,0.026,-0.018,-0.02,0.07
